# Data as given in PubChem BioAssay AID2284172 (EPA ToxCast).
# Calls of active or inactive are those of the source. The calls were made as follows: active = hit-call score of the fitted dose curve at least 0.9, where 1 is the maximum; inactive = score below 0.9.
# Biological target: rat Cav1.2 (L-type), conducted at France lab site, Cacna1a (gene 25398) (UniProt P54282)
# Experiment: ERF_FR_IC_rCACNA1C_Dihydropyridine: Eurofins (ERF) Calcium Ion Channel Binding (Dihydropyridine Site) LeadHunter Assay for rat Cav1.2 (L-type), conducted at France lab site
# Description: ERF_FR_IC_rCACNA1C_Dihydropyridine is a biochemical, single-readout assay that uses extracted gene-proteins in a cell-free assay. Measurements were taken 1.5 hour after chemical dosing in a 96-well plate. See Cav1.2 (L-type) Rat Calcium Ion Channel Binding (Dihydropyridine Site) Assay, Cerep.ERF_FR_IC_rCACNA1C_Dihydropyridine is an assay component calculated from the ERF_FR_IC_rCACNA1C_Dihydropyridine assay. It is designed to measure radioligand binding using a type of binding reporter as detected by scintillation counting with radiometry technology.Data from the assay component ERF_FR_IC_rCACNA1C_Dihydropyridine was analyzed at the assay endpoint, ERF_FR_IC_rCACNA1C_Dihydropyridine, in the positive analysis fitting direction relative to DMSO as the negative control and baseline of activity. Using a type of binding reporter, loss-of-signal activity can be used to understand changes in binding as they relate to gene CACNA1C. To generalize the intended target to other relatable targets, this assay endpoint is annotated to the ion channel intended target family, where the subfamily is voltage gated (Calcium).
# Rat brain cells are incubated for 90 minutes at room temprature with [3H]nitrendipine (0.25 nM) ligand and Nitrendipine as control inhibitor. Test Sample Requirements: Minimum for 1) Screen: 60 ul of 10 mM stock -OR- 1 mg (pre-weighed) for 10 uM final testing. […]
# Sequence of rat Cav1.2 (L-type), conducted at France lab site, Cacna1a (gene 25398) (P54282 whole entry, looked up): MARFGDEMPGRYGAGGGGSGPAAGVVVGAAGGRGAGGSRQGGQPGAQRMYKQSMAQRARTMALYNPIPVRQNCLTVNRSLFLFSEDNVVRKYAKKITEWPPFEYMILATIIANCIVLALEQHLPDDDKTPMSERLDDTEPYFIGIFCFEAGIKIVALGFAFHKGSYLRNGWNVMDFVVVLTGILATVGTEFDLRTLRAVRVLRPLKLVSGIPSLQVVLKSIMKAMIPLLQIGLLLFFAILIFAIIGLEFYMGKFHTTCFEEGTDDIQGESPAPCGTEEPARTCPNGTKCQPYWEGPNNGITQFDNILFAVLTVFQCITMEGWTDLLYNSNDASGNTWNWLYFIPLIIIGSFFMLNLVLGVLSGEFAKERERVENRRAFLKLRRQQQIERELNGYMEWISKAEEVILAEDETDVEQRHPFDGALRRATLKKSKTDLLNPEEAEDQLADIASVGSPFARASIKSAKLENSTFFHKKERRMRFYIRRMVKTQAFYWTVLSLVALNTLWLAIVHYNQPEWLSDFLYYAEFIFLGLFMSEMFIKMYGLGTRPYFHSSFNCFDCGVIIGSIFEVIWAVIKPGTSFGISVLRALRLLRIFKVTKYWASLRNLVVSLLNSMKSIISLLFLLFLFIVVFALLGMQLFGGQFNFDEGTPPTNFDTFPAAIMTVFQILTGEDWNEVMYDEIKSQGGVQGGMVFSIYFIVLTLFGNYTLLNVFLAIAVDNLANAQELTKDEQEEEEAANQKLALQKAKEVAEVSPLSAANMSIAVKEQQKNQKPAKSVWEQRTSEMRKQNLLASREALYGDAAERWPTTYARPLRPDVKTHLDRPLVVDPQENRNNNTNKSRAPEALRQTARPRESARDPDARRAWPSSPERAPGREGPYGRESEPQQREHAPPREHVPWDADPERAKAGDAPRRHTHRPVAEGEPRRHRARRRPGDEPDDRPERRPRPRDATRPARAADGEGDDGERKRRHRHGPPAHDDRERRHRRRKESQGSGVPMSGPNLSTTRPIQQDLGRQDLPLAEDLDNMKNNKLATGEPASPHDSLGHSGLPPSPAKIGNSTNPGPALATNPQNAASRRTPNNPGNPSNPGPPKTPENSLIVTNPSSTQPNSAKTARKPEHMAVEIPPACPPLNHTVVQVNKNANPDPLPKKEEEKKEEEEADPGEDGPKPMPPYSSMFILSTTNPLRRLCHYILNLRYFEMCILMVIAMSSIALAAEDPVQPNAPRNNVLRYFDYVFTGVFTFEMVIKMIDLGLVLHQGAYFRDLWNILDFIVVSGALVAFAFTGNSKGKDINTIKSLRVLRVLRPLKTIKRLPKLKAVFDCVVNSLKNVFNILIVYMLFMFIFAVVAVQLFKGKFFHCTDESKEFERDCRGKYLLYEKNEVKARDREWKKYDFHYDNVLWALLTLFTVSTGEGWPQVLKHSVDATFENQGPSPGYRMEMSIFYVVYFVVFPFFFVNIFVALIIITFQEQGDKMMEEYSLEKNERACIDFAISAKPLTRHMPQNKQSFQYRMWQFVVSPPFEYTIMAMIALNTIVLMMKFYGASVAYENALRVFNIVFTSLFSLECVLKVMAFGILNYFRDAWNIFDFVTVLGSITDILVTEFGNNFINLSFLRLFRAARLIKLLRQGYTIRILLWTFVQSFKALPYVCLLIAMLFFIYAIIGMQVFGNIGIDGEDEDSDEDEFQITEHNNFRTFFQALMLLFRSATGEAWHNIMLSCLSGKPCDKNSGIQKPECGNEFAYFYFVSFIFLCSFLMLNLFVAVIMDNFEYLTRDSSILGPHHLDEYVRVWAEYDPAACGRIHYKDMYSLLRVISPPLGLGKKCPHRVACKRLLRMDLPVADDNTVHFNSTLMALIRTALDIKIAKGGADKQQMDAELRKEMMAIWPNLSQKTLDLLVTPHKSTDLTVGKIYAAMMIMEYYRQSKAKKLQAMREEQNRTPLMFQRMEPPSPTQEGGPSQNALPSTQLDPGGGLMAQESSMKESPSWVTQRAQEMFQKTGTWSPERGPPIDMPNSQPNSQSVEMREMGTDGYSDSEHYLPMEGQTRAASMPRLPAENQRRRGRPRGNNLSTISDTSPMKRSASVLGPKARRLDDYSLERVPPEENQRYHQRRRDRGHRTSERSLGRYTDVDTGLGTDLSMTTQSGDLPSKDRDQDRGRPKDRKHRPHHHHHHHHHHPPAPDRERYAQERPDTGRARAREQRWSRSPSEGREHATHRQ
compound,measurement,value
CCCCC[C@H](O)CC(=O)CCc1ccc(O)c(OC)c1,outcome,inactive
